# Data published in the supplement of paper PMC3414501.
# Where a name gives a salt, the structure may show the parent alone.
# Experiments:
# [1] = tested on: S. cerevisiae SK1 pCDA2-eGFP (USY613), sporulating; assay: CDA2-GFP sporulation assay sensitivity score (z-score vs DMSO controls); higher = stronger inhibition of sporulation, active = hit call of the paper;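 note: active if sensitivity score above 5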
# [2] = tested on: S. cerevisiae AD1-9 (efflux-pump deficient), vegetative growth in YPD; assay: growth sensitivity score (doubling time z-score vs DMSO controls); higher = slower growth, strongly negative scores also mark growth inhibition (complete suppression), active = hit call of the paper
# Summary of the method: (§1)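 Optical density of Saccharomyces cerevisiae cultures in microtiter plates was followed every 15 min for 24 hours after seeding at an OD600 of 0.065. Eight solvent-only wells were run per experiment. Growth sensitivity scores were found by subtracting the solvent-only mean from the compound mean and dividing by the solvent-only standard deviation.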
# [3] = tested on: S. cerevisiae BY4741 (wild-type), vegetative growth in YPD; assay: as above
# Summary of the method: as §1
# [4] = stock concentration (mM, diluted 1:100): 10
# [5] = stock concentration (mM, diluted 1:100): 10.1
# [6] = stock concentration (mM, diluted 1:100): 7.7
# [7] = stock concentration (mM, diluted 1:100): 8.7
# [8] = stock concentration (mM, diluted 1:100): 7.6
structure (smiles),measurement,setting,value
C[N+]1(C)CCN(c2ccccc2)CC1 [Dimethylphenylpiperazinium Iodide],CDA2-GFP sporulation assay sensitivity score,[1]; [4],-0.6 (inactive)
same,growth sensitivity score,[2]; [4],-0.59 (inactive)
same,growth sensitivity score,[3]; [4],-0.67 (inactive)
CNC(=O)Oc1ccc2c(c1)[C@]1(C)CCN(C)[C@@H]1N2C [Physostigmine],CDA2-GFP sporulation assay sensitivity score,[1]; [4],0.21 (inactive)
same,growth sensitivity score,[2]; [4],-0.52 (inactive)
same,growth sensitivity score,[3]; [4],-1.51 (inactive)
CC(NC(C)(C)C)C(=O)c1cccc(Cl)c1 (stereo unspecified) [Amfebutamone hydrochloride],CDA2-GFP sporulation assay sensitivity score,[1]; [5],0.84 (inactive)
same,growth sensitivity score,[2]; [5],0.01 (inactive)
same,growth sensitivity score,[3]; [5],-0.7 (inactive)
COc1cc2c(cc1OC)[C@@]13CCN4CC5=CCO[C@H]6CC(=O)N2[C@H]1[C@H]6[C@H]5C[C@H]43 [Brucine],CDA2-GFP sporulation assay sensitivity score,[1]; [4],-1.75 (inactive)
same,growth sensitivity score,[2]; [4],-0.99 (inactive)
same,growth sensitivity score,[3]; [4],0.41 (inactive)
C[C@]12CC[C@H](O)CC1=CC[C@@H]1[C@@H]2CC[C@@]2(C)[C@H]1CC[C@]2(C)O [Methylandrostenediol],CDA2-GFP sporulation assay sensitivity score,[1]; [5],0.44 (inactive)
same,growth sensitivity score,[2]; [5],15.1 (active)
same,growth sensitivity score,[3]; [5],0.35 (inactive)
O=C(O)C(Cl)Cl [Dichloroacetic acid],CDA2-GFP sporulation assay sensitivity score,[1]; [4],1.21 (inactive)
same,growth sensitivity score,[2]; [4],0.15 (inactive)
same,growth sensitivity score,[3]; [4],-0.8 (inactive)
COc1ccc(CCN)cc1OC [Homoveratrylamine],CDA2-GFP sporulation assay sensitivity score,[1]; [4],-0.12 (inactive)
same,growth sensitivity score,[2]; [4],-1.46 (inactive)
same,growth sensitivity score,[3]; [4],-1.07 (inactive)
CCC(COC(=O)c1cc(OC)c(OC)c(OC)c1)(c1ccccc1)N(C)C (stereo unspecified) [Trimebutine maleate],CDA2-GFP sporulation assay sensitivity score,[1]; [6],0.35 (inactive)
same,growth sensitivity score,[2]; [6],3.33 (active)
same,growth sensitivity score,[3]; [6],0.59 (inactive)
CNC1CC(c2ccc(Cl)c(Cl)c2)c2ccccc21 (stereo unspecified) [Indatraline],CDA2-GFP sporulation assay sensitivity score,[1]; [4],2.43 (inactive)
O=C1Nc2ccc(Cl)cc2C(c2ccccc2Cl)=NC1O (stereo unspecified) [Lorazepam],CDA2-GFP sporulation assay sensitivity score,[1]; [4],5 (inactive)
same,growth sensitivity score,[2]; [4],2.16 (active)
same,growth sensitivity score,[3]; [4],-0.91 (inactive)
CN1C(=O)CN=C(c2ccccc2)c2cc(Cl)ccc21 [Diazepam],CDA2-GFP sporulation assay sensitivity score,[1]; [4],4.97 (inactive)
same,growth sensitivity score,[2]; [4],5.55 (active)
same,growth sensitivity score,[3]; [4],2.97 (active)
CCOC(=O)c1cncn1[C@H](C)c1ccccc1 [Etomidate],CDA2-GFP sporulation assay sensitivity score,[1]; [5],6.33 (active)
same,growth sensitivity score,[2]; [5],7.78 (active)
same,growth sensitivity score,[3]; [5],2.21 (active)
c1ccc2c3c([nH]c2c1)CNCC3 [Tryptoline],CDA2-GFP sporulation assay sensitivity score,[1]; [4],11.7 (active)
same,growth sensitivity score,[2]; [4],-1.27 (inactive)
same,growth sensitivity score,[3]; [4],-1.07 (inactive)
C[C@]12CC[C@H]3[C@@H](CCC4=CC(=O)CC[C@@H]43)[C@@H]1CC[C@@H]2O [19-Nortestosterone],CDA2-GFP sporulation assay sensitivity score,[1]; [4],1.91 (inactive)
same,growth sensitivity score,[2]; [4],5.3 (active)
same,growth sensitivity score,[3]; [4],2.24 (active)
C[C@]12Cc3c[nH]nc3C[C@@H]1CC[C@@H]1[C@@H]2CC[C@@]2(C)[C@H]1CC[C@]2(C)O [Stanozolol],CDA2-GFP sporulation assay sensitivity score,[1]; [4],-4.38 (inactive)
same,growth sensitivity score,[2]; [4],9.25 (active)
same,growth sensitivity score,[3]; [4],1.13 (inactive)
CN1C(=O)CN=C(c2ccccc2)c2cc([N+](=O)[O-])ccc21 [Nimetazepam],CDA2-GFP sporulation assay sensitivity score,[1]; [4],-0.53 (inactive)
same,growth sensitivity score,[2]; [4],0.79 (inactive)
same,growth sensitivity score,[3]; [4],-0.45 (inactive)
CNCC(O)c1ccc(O)cc1 (stereo unspecified) [Synephrine],CDA2-GFP sporulation assay sensitivity score,[1]; [4],4.04 (inactive)
same,growth sensitivity score,[2]; [4],0.18 (inactive)
same,growth sensitivity score,[3]; [4],-1.07 (inactive)
CCN(CC)CCOC(=O)C(O)(c1ccccc1)c1ccccc1 [Benactyzine hydrochloride],CDA2-GFP sporulation assay sensitivity score,[1]; [4],0.09 (inactive)
same,growth sensitivity score,[2]; [4],-0.44 (inactive)
same,growth sensitivity score,[3]; [4],-0.83 (inactive)
CN=C1CN(O)C(c2ccccc2)=c2cc(Cl)ccc2=N1 [Chlordiazepoxide],CDA2-GFP sporulation assay sensitivity score,[1]; [4],1.73 (inactive)
same,growth sensitivity score,[2]; [4],0.94 (inactive)
same,growth sensitivity score,[3]; [4],1.44 (inactive)
CC(C)[C@]12O[C@H]1[C@@H]1O[C@]13[C@]1(O[C@H]1C[C@H]1C4=C(CC[C@@]13C)C(=O)OC4)[C@@H]2O [Triptolide],CDA2-GFP sporulation assay sensitivity score,[1]; [4],-1.02 (inactive)
same,growth sensitivity score,[2]; [4],-2.17
same,growth sensitivity score,[3]; [4],-0.92 (inactive)
C#CCN(C)[C@H](C)Cc1ccccc1 [Selegiline],CDA2-GFP sporulation assay sensitivity score,[1]; [4],-0.13 (inactive)
same,growth sensitivity score,[2]; [4],-1.83 (inactive)
same,growth sensitivity score,[3]; [4],0.07 (inactive)
C[C@]12CC[C@H](O)CC1=CC[C@@H]1[C@@H]2CC[C@]2(C)C(=O)CC[C@@H]12 [Dehydroepiandrosterone],CDA2-GFP sporulation assay sensitivity score,[1]; [4],15.7 (active)
same,growth sensitivity score,[2]; [4],70.9 (active)
same,growth sensitivity score,[3]; [4],7.64 (active)
CC(=O)O[C@H]1C[C@@H]2CC[C@@H]3[C@H](CC[C@@]4(C)[C@H]3C[C@H]([N+]3(C)CCCCC3)[C@@H]4OC(C)=O)[C@@]2(C)C[C@@H]1[N+]1(C)CCCCC1 [Pancuronium],CDA2-GFP sporulation assay sensitivity score,[1]; [7],2.51 (inactive)
same,growth sensitivity score,[2]; [7],-8.57
same,growth sensitivity score,[3]; [7],-0.39 (inactive)
COc1cc(N)c(Cl)cc1C(=O)NC1CN2CCC1CC2 (stereo unspecified) [Zacopride],CDA2-GFP sporulation assay sensitivity score,[1]; [4],2.91 (inactive)
same,growth sensitivity score,[2]; [4],-2.46
same,growth sensitivity score,[3]; [4],-1.3 (inactive)
CN1CC[C@]23CCCC[C@H]2[C@H]1Cc1ccc(O)cc13 [Levorphanol tartrate],CDA2-GFP sporulation assay sensitivity score,[1]; [8],-2.67 (inactive)
same,growth sensitivity score,[2]; [8],-1.11 (inactive)
same,growth sensitivity score,[3]; [8],-0.24 (inactive)
O=C1CN=C(c2ccccc2)c2cc([N+](=O)[O-])ccc2N1 [Nitrazepam],CDA2-GFP sporulation assay sensitivity score,[1]; [4],-0.69 (inactive)
same,growth sensitivity score,[2]; [4],8.16 (active)
same,growth sensitivity score,[3]; [4],2.01 (active)
